According to the supplement of paper PMC6522484:
Several values for one entry are separate records, joined by “and”; a condition that tells them apart may be missing. Equal values may be shown once. ± gives the standard deviation of the averaged measurements.

How the values were obtained:
[1] = test system: DLD1; assay: cell viability (CellTiter-Glo) relative to plate median (fraction of plate median); higher = more viable cells; details: 5 µM; treatment time 24 h; reporter: 7TFP
Method in brief: (§1)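 On parallel plates, a Tecan F500 reader recorded either firefly luciferase or CellTiterGlo luminescence. The plates held colorectal cancer cells stably transduced with lentiviral TCF/Wnt firefly luciferase reporters (7TFP or TCF4/Wnt), seeded in 384-well format and treated 24 h later with library compounds at a final 5 µM for 24 h. Per-well signals were normalised to the plate median (webcellHTS2, additive, no log transformation), and two independent replicates were averaged.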

[2] = test system: HCT116; assay: as above; details: 5 µM; treatment time 24 h; reporter: TCF4/Wnt
Method in brief: as §1

[3] = test system: SW480; assay: as above; details: 5 µM; treatment time 24 h; reporter: 7TFP
Method in brief: as §1

[4] = test system: DLD1; assay: TCF/Wnt firefly luciferase reporter signal relative to plate median (fraction of plate median); higher = higher Wnt reporter signal; details: 5 µM; treatment time 24 h; reporter: 7TFP
Method in brief: as §1

[5] = test system: SW480; assay: as above; details: 5 µM; treatment time 24 h; reporter: 7TFP
Method in brief: as §1

Row | SMILES | cell viability [1] | cell viability [2] | cell viability [3] | TCF/Wnt firefly luciferase reporter signal [4] | TCF/Wnt firefly luciferase reporter signal [5]
1 | CCCCCCCCCc1ccc(O)cc1 | 1.03 ± 0.028 | 0.999 ± 0.016 | 0.946 ± 0.0071 | 1.19 ± 0.092 | 1.17 ± 0.05
2 | COc1ccc2c(c1)[C@]13CCCC[C@@H]1[C@H](C2)N(C)CC3 | 1 ± 0.053 | 0.992 ± 0.096 | 1.02 ± 0.035 | 1.03 ± 0.14 | 1 ± 0.023
3 | CON1C(=O)[C@H]2NC(=O)[C@]13Oc1cc(O)c(Cl)cc1[C@@H]3SS2 [Aspirochlorine] | 0.736 ± 0.087 | 0.918 ± 0.017 | 0.841 ± 0.026 | 0.981 ± 0.28 | 1 ± 0.035
4 | O=c1ccc2cc(O[C@@H]3O[C@H](CO)[C@@H](O)[C@H](O)[C@H]3O)c(O)cc2o1 | 1.04 | 0.922 and 0.995 | 0.965 and 0.998 | 1.23 and 1.08 | 1.09 and 1.19
5 | COC1C(O)C(O[C@H]2CC[C@]3(C=O)C4C(CC[C@]3(O)C2)[C@@]2(O)CC[C@H](C3=CC(=O)OC3)[C@@]2(C)C[C@H]4OC(C)=O)OC(C)C1OC(C)=O (stereo not given in full) | 0.929 ± 0.11 | 1.03 ± 0.083 | 0.941 ± 0.044 | 0.828 ± 0.042 | 0.83 ± 0.069
6 | C=C(C)[C@H]1CN[C@H](C(=O)O)[C@H]1CC(=O)O | 0.986 ± 0.035 | 1.01 ± 0.099 | 0.97 ± 0.0042 | 0.923 ± 0.11 | 0.947 ± 0.047
7 | O=C(O)c1cccc2nc3ccccc3nc12 [1-Phenazinecarboxylic acid] | 1.12 ± 0.16 | 1.05 | 1.32 ± 0.11 | 0.986 ± 0.091 | 1.03 ± 0.12
8 | C[C@@H]1C(=O)O[C@H]2[C@H]1CC[C@@]1(C)C=CC(=O)[C@@]3(C)O[C@@]213 [EPOXY (4,5alpha)-4,5-DIHYDROSANTONIN] | 0.995 ± 0.064 | 1.17 ± 0.071 | 1 ± 0.023 | 0.966 ± 0.09 | 0.902 ± 0.042
9 | CN1[C@H]2C[C@H](OC(=O)[C@H](CO)c3ccccc3)C[C@@H]1[C@@H](O)C2 | 0.934 ± 0.033 | 1 ± 0.039 | 0.957 ± 0.03 | 0.924 ± 0.025 | 0.94 ± 0.073
10 | O=C(NC(=O)c1c(F)cccc1F)Nc1ccc(Cl)cc1 | 1.01 ± 0.021 | 0.939 ± 0.07 | 1.01 ± 0.016 | 0.914 ± 0.18 | 0.876 ± 0.044
11 | CCCCCCCCC(=O)NCc1ccc(O)c(OC)c1 | 1.04 ± 0.064 | 0.972 ± 0.025 | 0.981 ± 0.056 | 0.792 ± 0.14 | 0.822 ± 0.061
12 | NC(=O)CN1CCCC1=O | 1.02 ± 0.051 | 1.01 ± 0.092 | 0.955 ± 0.024 | 0.925 ± 0.023 | 1.15 ± 0.05
13 | Oc1cc(Cl)ccc1Oc1ccc(Cl)cc1Cl | 0.936 ± 0.078 | 0.913 ± 0.011 | 0.954 ± 0.021 | 0.983 ± 0.15 | 0.893 ± 0.021
14 | NCC1(CC(=O)O)CCCCC1 | 1 ± 0.083 | 1.08 ± 0.021 | 0.981 ± 0.013 | 1.07 ± 0.057 | 1.1 ± 0.064
15 | N[C@@H]1C[C@H]1c1ccccc1.N[C@H]1C[C@@H]1c1ccccc1 | 1.02 ± 0.059 | 0.959 ± 0.0042 | 0.956 ± 0.033 | 1.05 ± 0.17 | 0.892 ± 0.12
16 | C=C1C[C@@H]2[C@H](CC[C@]3(C)C(=O)CC[C@@H]23)[C@@]2(C)C=CC(=O)C=C12 | 1.03 ± 0.11 | 1.12 ± 0.05 | 1.02 ± 0.031 | 0.961 ± 0.17 | 1.02 ± 0.13
17 | Nc1ncn[nH]1 | 0.973 ± 0.067 | 1.09 ± 0.11 | 1 ± 0.029 | 0.957 ± 0.089 | 0.978 ± 0.012
18 | C[C@]12CCC(=O)C=C1C=C[C@@H]1[C@@H]2CC[C@@]2(C)[C@H]1CC[C@@]2(O)CCC(=O)O | 1.02 ± 0.07 | 1.16 ± 0.014 | 1.04 ± 0.028 | 1.01 ± 0.05 | 1.06

Row | SMILES | cell viability [1] | cell viability [2] | cell viability [3] | TCF/Wnt firefly luciferase reporter signal [4] | TCF/Wnt firefly luciferase reporter signal [5]
19 | CC1=C2[C@H]3OC(=O)[C@@H](C)[C@@H]3CC[C@@]2(C)C=CC1=O | 1.08 ± 0.15 | 1.06 ± 0.078 | 1.03 ± 0.043 | 0.968 ± 0.026 | 1.06 ± 0.12
20 | CC1=C(O)C(=O)C=C2C1=CC=C1[C@@]2(C)CC[C@@]2(C)[C@@H]3C[C@](C)(C(=O)O)CC[C@]3(C)CC[C@]12C | 0.801 ± 0.11 | 0.837 ± 0.065 | 1 ± 0.012 | 0.863 ± 0.083 | 0.787 ± 0.12
21 | CC(=O)OCC1=C(C(=O)O)N2C(=O)[C@@H](NC(=O)CCC[C@@H](N)C(=O)O)[C@H]2SC1 | 0.955 ± 0.13 | 0.906 ± 0.13 | 0.9165 ± 0.0064 | 1.175 ± 0.0071 | 1.09 ± 0.05
22 | COc1cc(OC)c(OC)cc1C=O | 0.981 ± 0.13 | 1.01 ± 0.035 | 0.988 ± 0.06 | 0.925 ± 0.0042 | 0.963 ± 0.04
23 | CN(C)C(=O)Oc1cc(OC(=O)N(C)C)cc(C(O)CNC(C)(C)C)c1 (stereo not given) | 0.986 ± 0.021 | 1 ± 0.024 | 0.961 ± 0.044 | 0.911 ± 0.11 | 1.045 ± 0.0071
24 | CC1CC(Cl)CCC1C(=O)OC(C)(C)C (stereo not given) | 0.973 ± 0.052 | 1.045 ± 0.0071 | 0.956 ± 0.025 | 0.976 ± 0.034 | 0.989 ± 0.03
25 | O=c1[nH]c2ccccc2n1CCCN1CCC(n2c(=O)[nH]c3cc(Cl)ccc32)CC1 [Domperidone] | 0.898 ± 0.1 | 0.83 ± 0.042 | 0.94 ± 0.063 | 0.997 ± 0.09 | 0.814 ± 0.071
26 | O=C1NC(=O)C(=O)C(=O)N1 | 1.01 ± 0.057 | 0.935 ± 0.063 | 0.945 ± 0.014 | 0.829 ± 0.03 | 0.901 ± 0.064
27 | CC(C)=CCC[C@@H](C(=O)O)[C@H]1CC[C@@]2(C)C3=C(CC[C@]12C)[C@@]1(C)CC[C@H](O)C(C)(C)[C@@H]1CC3 [Trametenolic acid] | 0.995 ± 0.022 | 1.07 ± 0.071 | 1.02 ± 0.028 | 1.08 ± 0.085 | 1.12 ± 0.13
28 | CC[C@H](C)[C@H]1O[C@]2(C=C[C@@H]1C)C[C@@H]1C[C@@H](C/C=C(\C)[C@@H](O[C@H]3C[C@H](OC)[C@@H](O[C@H]4C[C@H](OC)[C@@H](O)[C@H](C)O4)[C@H](C)O3)[C@@H](C)/C=C/C=C3\CO[C@@H]4[C@H](O)C(C)=C[C@@H](C(=O)O1)[C@]34O)O2.CO[C@H]1C[C@H](O[C@H]2[C@H](C)O[C@@H](O[C@@H]3/C(C)=C/C[C@@H]4C[C@@H](C[C@]5(C=C[C@H](C)[C@@H](C(C)C)O5)O4)OC(=O)[C@@H]4C=C(C)[C@@H](O)[C@H]5OC/C(=C\C=C\[C@@H]3C)[C@]54O)C[C@@H]2OC)O[C@@H](C)[C@@H]1O | 0.893 ± 0.083 | 0.931 ± 0.0028 | 1.01 | 0.977 ± 0.089 | 0.987 ± 0.033
29 | CCNc1nc(Cl)nc(NC(C)C)n1 | 0.981 ± 0.017 | 1.07 ± 0.064 | 0.946 ± 0.023 | 0.965 ± 0.0071 | 0.976 ± 0.0071
30 | O=[N+]([O-])O[C@H]1CO[C@H]2[C@@H]1OC[C@H]2O[N+](=O)[O-] | 1 | 1.07 ± 0.014 | 1.05 ± 0.028 | 1.02 ± 0.11 | 1.11
31 | CC(C)=CCCC1(C)C=Cc2c(O)c3c(c(CC=C(C)C)c2O1)OC12C(=CC4CC1C(C)(C)OC2(C/C=C(/C)C(=O)O)C4O)C3=O (stereo not given) | 0.911 ± 0.11 | 0.979 ± 0.016 | 0.996 ± 0.1 | 0.848 ± 0.069 | 0.921 ± 0.054
32 | COc1ccc2[nH]cc(CCN)c2c1 | 1.09 ± 0.078 | 1.06 ± 0.086 | 1.04 ± 0.093 | 0.924 ± 0.095 | 1.06 ± 0.014
33 | O=C1C=CC(=O)c2c(O)cccc21 | 0.921 ± 0.035 | 0.972 ± 0.033 | 0.961 ± 0.016 | 1.03 | 1.08 ± 0.064
34 | O=C1C=C2C=C[C@@H]3C[C@@]2(O1)[C@H]1CCCCN31 | 1.1 ± 0.057 | 1.11 ± 0.064 | 1.02 ± 0.063 | 1.01 ± 0.023 | 0.988 ± 0.013
35 | CN1[C@@H]2CC[C@H]1C[C@@H](OC(=O)C(CO)c1ccccc1)C2 (stereo not given in full) | 0.911 ± 0.12 | 1.01 ± 0.033 | 0.994 ± 0.08 | 0.938 ± 0.21 | 0.938 ± 0.038
